Compound activity from PubChem.
Marburg entry inh: blocks Marburg virus binding to or entry into cells. Marburg virus pseudotyped entry inhibition, cell reporter. Potency, µM (titrated, usually from 37.8 µM), hits mostly inhibitors. actives 1.8% (n = 300,000). AID 540276; calls by dose curve; tested in HEK293 cells
Lassa entry inh: blocks Lassa virus binding to or entry into cells. Lassa virus pseudotype entry inhibition, cell reporter. Potency, µM (highest dose often 37.9 µM), hits mostly inhibitors. actives 1.2% (n = 300,000). AID 540256; calls by dose curve; tested in HEK293 cells; also: nearly all actives have a fitted effect of over 50% in size
VACV Venus inh: inhibitors of vaccinia virus (Venus reporter); Potency, µM (top dose mostly 36.5 µM), most hits filed as inhibitors; AID 720580; Vaccinia virus Venus reporter expression, fluorescence; actives 0.46% (n = 330,000); calls by dose curve; tested in A549 cells; also: nearly all actives have a fitted effect of over 30% in size
VACV mCherry inh: vaccinia inhibition (mCherry reporter); Vaccinia virus mCherry reporter infection, fluorescence; Potency, µM (doses to about 36.5 µM), most hits filed as inhibitors; actives 0.63% (n = 310,000); AID 720579; calls by dose curve; tested in A549 cells; also: nearly all actives have a fitted effect of over 35% in size
HCMV antiviral: human cytomegalovirus inhibition; activity change, negative = inhibition, % at 57.5 µM; actives 4.5% (n = 410,000); HFF cells, HCMV-luciferase reporter, 72 h; active compounds read low; in the data active = activity change below about -60%; inconclusive = no clear call, values can overlap the other calls; inactive = above about -39%
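Two-dose cell screen: HFF monolayers treated with compounds and infected with luciferase-expressing HCMV at 1 PFU/cell, 72 h at 37C, then lysed for luciferase measurement.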
FMDV antiviral: antivirals against foot and mouth disease virus; FMDV antiviral cell-based qHTS; Potency, µM (titrated, usually from 57.9 µM), actives largely listed as inhibitors; actives 1.2% (n = 410,000); AID 1159524; calls by dose curve; tested in HEK293T cells; also: read-out not given here; nearly all actives have a fitted effect of over 45% in size
Hits are given with their value; ! = not confirmed by another sample; [ ] = another dose, or the depositor's remark. Most compounds without a hit are left out; they make up all but 6.5% or so of the library.

Results for CCOC(=O)c1c(NC(=S)NCc2ccccc2)sc2c1CCN(C(=O)OCC)C2 ?
Marburg entry inh: inactive; Lassa entry inh: inactive; VACV Venus inh: inactive; VACV mCherry inh: inactive; HCMV antiviral: inactive; FMDV antiviral: inactive

Results for COc1cc(OC)c(NC(=O)C(CC(C)C)N2Cc3ccccc3C2=O)cc1Cl (centres undefined) ?
Lassa entry inh: inactive; VACV Venus inh: inactive; VACV mCherry inh: inactive; HCMV antiviral: -65; FMDV antiviral: inactive

What do the screens show for `COc1ccc(C(c2c[nH]c3ccccc23)c2c[nH]c3ccccc23)cc1O`?
Marburg entry inh: inactive; HCMV antiviral: inactive

How did O=c1c(Cl)c(NCc2ccccc2)cnn1C12CC3CC(CC(C3)C1)C2 do in these assays?
Marburg entry inh: inconclusive; Lassa entry inh: inconclusive; VACV Venus inh: inactive; VACV mCherry inh: inactive; HCMV antiviral: -61; FMDV antiviral: inactive

How did Cc1cc(N2CCCCC2)nc2ccc(NC(=O)c3ccc(Br)o3)cc12 do in these assays?
Marburg entry inh: inconclusive; Lassa entry inh: inconclusive; VACV Venus inh: inactive; VACV mCherry inh: inconclusive; HCMV antiviral: inactive; FMDV antiviral: 40µM

How did COC(=O)[C@@H](NC(=O)C1CCCN(c2nc(C)c3ccc(C)cc3n2)C1)C(C)C (some centres undefined) do in these assays?
VACV Venus inh: inactive; VACV mCherry inh: inactive; FMDV antiviral: inactive

How did COC(=O)c1ccc(C(=O)OC)c(NC(=O)COC(=O)CCOc2ccc(C)cc2)c1 do in these assays?
Marburg entry inh: inactive; Lassa entry inh: inactive; VACV Venus inh: inactive; VACV mCherry inh: inactive; HCMV antiviral: inactive; FMDV antiviral: inactive

How did Cc1ccc(NC(=O)CSc2nc3ccccc3c(=O)n2CCCN2CCCCC2)cc1C do in these assays?
Marburg entry inh: inconclusive; Lassa entry inh: 20.6µM; HCMV antiviral: inactive; FMDV antiviral: inactive

Results for Nc1nc(NCc2ccccc2)nc(NCc2ccccc2)c1[N+](=O)[O-] ?
Marburg entry inh: inconclusive; Lassa entry inh: inactive; VACV Venus inh: inactive; VACV mCherry inh: inactive; HCMV antiviral: inconclusive; FMDV antiviral: inactive

How did CN1C(=O)/C(=C\c2ccncc2)SC1=Nc1ccccc1 do in these assays?
Marburg entry inh: inconclusive; Lassa entry inh: inconclusive; VACV Venus inh: inactive; VACV mCherry inh: inconclusive; HCMV antiviral: -67.0; FMDV antiviral: inconclusive

How did Cc1c(CCOC(=O)C23CC4(C)CC(C)(CC(C)(C4)C2)C3)sc[n+]1CC(=O)c1ccccc1 do in these assays?
Marburg entry inh: inconclusive; Lassa entry inh: inactive; VACV Venus inh: inconclusive; VACV mCherry inh: inconclusive; HCMV antiviral: -100.5; FMDV antiviral: 28.2µM

Results for COc1cccc(NC(=O)/C=C/c2ccco2)c1 ?
Marburg entry inh: inconclusive; Lassa entry inh: inactive; VACV Venus inh: inactive; VACV mCherry inh: inactive; HCMV antiviral: inactive; FMDV antiviral: inactive

How did Cc1nc(-c2ccc(Cl)cc2)sc1CCNC(=O)c1ccc(C(F)(F)F)cc1 do in these assays?
Lassa entry inh: inactive; VACV Venus inh: inactive; VACV mCherry inh: inactive; HCMV antiviral: inactive; FMDV antiviral: inconclusive

Results for CCCN1CNc2c(c(=O)[nH]c(=S)n2CCc2cc(OC)ccc2OC)C1 ?
VACV Venus inh: inactive; VACV mCherry inh: inactive

How did Cc1ccc2c(c1)C(N1CCN(C)CC1)=Nc1cccnc1N2 do in these assays?
Marburg entry inh: 11.2µM!; Lassa entry inh: inactive

Results for Cc1ccc(C(=O)NCCc2cccs2)cc1 ?
Marburg entry inh: 1.8µM; Lassa entry inh: inconclusive; HCMV antiviral: -61; FMDV antiviral: inactive

What do the screens show for `CCOC(=O)C(C)Sc1nnc2ccc3ccccc3n12` (centres undefined)?
Marburg entry inh: inactive; Lassa entry inh: inactive; VACV Venus inh: inactive; VACV mCherry inh: inactive; HCMV antiviral: -86; FMDV antiviral: inactive

How did O=Nc1c(O)n(Cc2c(Cl)cccc2Cl)c2ccccc12 do in these assays?
Marburg entry inh: inconclusive; Lassa entry inh: inactive; VACV Venus inh: inactive; VACV mCherry inh: inconclusive; HCMV antiviral: -79; FMDV antiviral: inconclusive

How did O=C(Nc1ncc([N+](=O)[O-])s1)c1ccc2c(c1)OCO2 do in these assays?
Marburg entry inh: 1.6µM; Lassa entry inh: inconclusive; VACV Venus inh: inactive; VACV mCherry inh: inactive; HCMV antiviral: -93; FMDV antiviral: 3.2µM

What do the screens show for `NC(=O)[C@@H]1CCCN1C(=O)CC1(c2cccc(F)c2)CC(=O)N(C2CCCC2)C1=O` (some centres undefined)?
VACV Venus inh: inactive; VACV mCherry inh: inactive; FMDV antiviral: inactive

Results for CCCCOc1ccc(C)cc1CN(CCO)CCO ?
Marburg entry inh: inactive; Lassa entry inh: inactive; VACV Venus inh: inactive; VACV mCherry inh: inactive; HCMV antiviral: inactive

What do the screens show for `CCN(CC)CC(O)CN(c1ccccc1)S(=O)(=O)c1ccc2ccccc2c1` (centres undefined)?
Marburg entry inh: inconclusive; Lassa entry inh: inconclusive; VACV Venus inh: inactive; VACV mCherry inh: inconclusive; HCMV antiviral: -67.4; FMDV antiviral: inactive

What do the screens show for `CC1=Nc2cc(C(=O)NC3CCCC3)ccc2Sc2ccc(Br)cc21`?
Marburg entry inh: inconclusive; Lassa entry inh: inactive; VACV Venus inh: inconclusive; VACV mCherry inh: inconclusive; HCMV antiviral: -76; FMDV antiviral: inactive

How did CCSc1nnc(NC(=O)c2cnccn2)s1 do in these assays?
Marburg entry inh: inconclusive; Lassa entry inh: inactive; VACV Venus inh: inactive; VACV mCherry inh: inactive

What do the screens show for `Cc1ccc(CSc2nnc(SCC(=O)N/N=C/c3c[nH]c4ccccc34)s2)cc1`?
Marburg entry inh: inconclusive; Lassa entry inh: inconclusive; VACV Venus inh: inactive; VACV mCherry inh: inactive; HCMV antiviral: -73; FMDV antiviral: inactive

What do the screens show for `O=C1CCC[C@H]2[C@@H](Cc3ccccc3)[C@@H](NS(=O)(=O)c3cccs3)CC[C@]23CCCN13`?
HCMV antiviral: inactive

How did O=C(NNC(=S)Nc1ccc(C(=O)O)c(O)c1)c1ccncc1 do in these assays?
Marburg entry inh: inconclusive; Lassa entry inh: inactive; VACV Venus inh: inactive; VACV mCherry inh: inconclusive; HCMV antiviral: inactive; FMDV antiviral: 13µM

What do the screens show for `COC(C(=O)C(O)C(C)O)C1Cc2cc3cc(OC4CC(OC5CC(O)C(O)C(C)O5)C(O)C(C)O4)c(C)c(O)c3c(O)c2C(=O)C1OC1CC(OC2CC(OC3CC(C)(O)C(O)C(C)O3)C(O)C(C)O2)C(O)C(C)O1` (centres undefined)?
VACV Venus inh: 0.282µM; VACV mCherry inh: 0.282µM

Results for Cc1cc(C)cc(NC(=S)NCc2ccc3[nH]c4c(c3c2)CCCC4)c1 ?
Marburg entry inh: inconclusive; Lassa entry inh: 3.7µM; VACV Venus inh: inactive; VACV mCherry inh: inconclusive; HCMV antiviral: inactive; FMDV antiviral: inactive

Results for O=C(Nc1cccc([N+](=O)[O-])c1)c1ccc2ccccc2c1O ?
Marburg entry inh: inconclusive; Lassa entry inh: inconclusive; VACV Venus inh: inconclusive; VACV mCherry inh: 10µM; HCMV antiviral: -80; FMDV antiviral: inactive
